The structures appear in SMILES notation. Results filed as inconclusive are left out. Values without a mark were called inactive. The source made the active and inactive calls. Calls come from the whole dose curve; as a rule, active = well fitted curve in either direction with a large enough effect (not every such curve was filed as active); inconclusive = small, poorly fitted or top-dose-only effect, or another doubt; inactive = flat fitted curve, though single readings scatter.
% is set by controls: 0 for no effect and ±100 for the full control effect.

The target in the assay is Mitogen-activated protein kinase 10 (Mus musculus) (UniProt Q61831). The experiment in a line: JNK3 AlphaScreen Assay (AID 530).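 Note: kinase came from lysate of stimulated human HepG2 cells.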 The note with it: JNK3 lysate, c-Jun phosphorylation; series mostly up to 57.1 µM. An excerpt: NIH Chemical Genomics Center [NCGC]
NIH Molecular Libraries Screening Centers Network [MLSCN]
The c-jun N-terminal kinase (JNK) family are serine/threonine protein kinases that phosphorylate c-jun, a component of the transcription factor […] (AP-1). JNK kinases are members of the mitogen-activated protein kinase family including the extracellular regulated kinases and p38 kinases. Three JNK genes (JNK 1, 2, and 3) have been identified in humans so far. JNK1 and JNK2 have a broad distribution and JNK3 is primarily found in neuronal tissues and cardiac myocytes.
JNK3 has been under consideration as a target for the treatment of neurodegenerative disorders. […] JNK pathway is also involved in pathological process in a mouse model of Parkinson's disease (Xia et al., 2001).
Given these potential tissue distributions and links to neuroprotection, JNK3 inhibitors should provide useful investigational tools to study the role of this kinase in several diseases including, arthritis, stroke, myocardial infarction, ischemic injury and Parkinson's disease.
A homogeneous AlphaScreen is developed to measure the activity of JNK3. AlphaScreen is a two bead-based proximity-dependent chemical energy transfer luminescent assay platform. The phosphorylation of a biotinylated c-jun substrate by JNK3 can be detected with an antibody raised against phosphorylated c-jun. This process brings streptavidin donor beads and Protein-A acceptor beads to within a proximity range of <200 nm, and subsequently lead a chemical luminescent reaction upon exciting donor beads with 680 nm laser excitation light. Inhibition of JNK3 activity by small molecules and subsequent decrease in the antibody binding to biotinylated c-jun could attenuate or abolish this chemical luminescent reaction.
Yang DD, Kuan CY, Whitmarsh AJ, Rincon M, Zheng TS, Davis RJ, Rakic P and Flavell RA (1997) Absence of excitotoxicity-induced apoptosis in the hippocampus of mice lacking the Jnk3 gene. Nature 389:865-870. [PMID: 9349820]
Herdegen T, Claret FX, Kallunki T, Martin-Villalba A, Winter C, Hunter T, and Karin M (1998) Lasting N-terminal phosphorylation of c-Jun and activation of c-Jun N-terminal kinases after neuronal injury. J.Neurosci. 18:5124-5135. [PMID: 9651196]
Xia XG, Harding T, Weller M, Bieneman A, Uney JB and Schulz JB (2001) Gene transfer of the JNK interacting protein-1 protects dopaminergic neurons in the MPTP model of Parkinson's disease. Proc.Natl.Acad.Sci.U.S.A. 98:10433-10438.
NCGC Assay Protocol Summary:
GST-cJun (1-79) (Stratagene, La Jolla CA, #205145) was biotnylated by PerkinElmer (PerkinElmer-BioSignalInc. Montreal, Canada) and was detectable by the streptavidin Donor beads. Anti-(phospho)cJun (Ser73) antibody was from UpState (Charlottesvilles, VA, #06-659). JNK3-containing lysates were generated from HepG2 cells and pre-activated by interleukin1-beta and tumor necrosis factor alpha. All reagents were stored at -20 C before using. Phosphorylated biotinylated-GST-cJun was recognized by Anti-(phospho)cJun (Ser73) antibody and this process brings acceptor and donor beads together. Therefore JNK3 phosphorylation of cJun can be measured by Alpha reading by EnVision (PerkinElmer, Boston, MA).
The composition of kinase buffer was (in mM) 20 tris- HCl (pH 7.6) 10 MgCl2, 1 DTT, and 0.1 Na3VO4 and 0.01% Tween-20. Beads were diluted in detection buffer containing (in mM) 20 tris-HCl (pH 7.7), 20 NaCl and 80 EDTA and 0.3% BSA. The assay was performed at room temperature. All compounds were screened as titrations from 0.6 nM to 46 uM final concentration. The assay was performed in 1536-well format (white solid bottom and untreated) as follows:
Sequence,Parameter,Value,Description
1,Reagent,3 uL,Biotin-GST-cJun, Anti-(phospho)cJun and pre-activated JNK3-containing lysates
2,Compound,23 nL,Final concentration was 0.6nM to 46uM
3,Time,15 minutes,Room Temperature
4,Reagent,1 uL,ATP final concentration 10uM
6,Reagent,0.5 uL,2ng/well bead mixture
[…]
As for `CNC(=O)[C@H]1C[C@@H]1[C@H](NP(=O)(c1ccccc1)c1ccccc1)c1ccccc1`, the molecule was called inactive. Consider `CCCN1CCC[C@H](c2cccc(C#N)c2)C1`, for which the molecule was classed as inactive. In the case of `CC(=O)N1C[C@@H]2C[C@H](C1)c1cccc(=O)n1C2`, the result was inactive. Turning to `COC(=O)[C@@H]1C[C@H]1[C@@H](NP(=O)(c1ccccc1)c1ccccc1)c1ccccc1`, the molecule was called inactive. Still for that read-out and setting: with `Oc1ccc2c3c1O[C@@H]1[C@@H](O)CC[C@]4(O)[C@H](C2)N(CC2CCC2)CC[C@@]314` the entry was “inactive”. For the molecule `C[C@@H]1CC[C@@]2(OC1)O[C@H]1[C@@H](O)[C@H]3[C@@H]4CC[C@H]5C[C@@H](O[C@@H]6O[C@H](CO)[C@H](O[C@@H]7O[C@H](CO)[C@@H](O)[C@H](O[C@@H]8OC[C@@H](O)[C@H](O)[C@H]8O)[C@H]7O[C@@H]7O[C@H](CO)[C@@H](O)[C@H](O[C@@H]8O[C@H](CO)[C@@H](O)[C@H](O)[C@H]8O)[C@H]7O)[C@H](O)[C@H]6O)[C@H](O)C[C@]5(C)[C@H]4CC[C@]3(C)[C@H]1[C@@H]2C`, the call was inactive. Same read-out and setting: to `CCC/C=C(\CCC)C(NP(=O)(c1ccccc1)c1ccccc1)c1ccccc1` (stereo not given) belongs “inactive”.

Consider `CC[C@H]1[C@@H]2C[C@@H]3[C@@H]4N(C)c5ccccc5[C@@]45C[C@@H]([C@H]2[C@@H]5O)N3[C@@H]1O`, for which the result was inactive. As for `C[N+]1(C)[C@@H]2CC(OC(=O)[C@@H](CO)c3ccccc3)C[C@@H]1[C@H]1O[C@H]12` (stereo not given in full), the activity change, negative = inhibition was 0.144% [at 11.4 µM]. As to `CCCCCCCCCCCCCC(=O)O[C@H]1[C@@H](C)[C@@]2(O)[C@@H](C=C(CO)C[C@]3(O)C(=O)C(C)=C[C@@H]23)C2C(C)(C)[C@]21OC(C)=O` (stereo not given in full), the molecule was called inactive. With `FC(F)(F)c1ccc(Cl)cc1`, the molecule was classed as inactive. `CCOC(=O)c1cncn1[C@@H](C)c1ccccc1`: the result was inactive. The same measure, in the same setting: with `C=C(C)c1ccccc1` the entry was “inactive”. Turning to `Oc1cc2c(cc1O)[C@H]1c3ccccc3CN[C@@H]1CC2`, the molecule was classed as inactive. On the same count and under the same terms, to `CN(C)[C@H]1C(=O)C(C(N)=O)=C(O)[C@]2(O)C(=O)C3=C(O)c4c(O)cccc4[C@@](C)(O)[C@H]3C[C@@H]12` belongs “inactive”; to `O=c1ccc2cc(O[C@@H]3O[C@@H](CO)[C@@H](O)[C@@H](O)[C@H]3O)c(O)cc2o1`, “inactive”. As for `CC1(C)[C@@H]2CC[C@]1(C)CN(CCC[N+](C)(C)C)C2`, the activity change, negative = inhibition was 0.443% [at 11.4 µM]. Regarding `C(=NC1CCCCC1)=NC1CCCCC1`, the molecule was called inactive. On the same count and under the same terms, with `C=C[C@@H]1CN2CC[C@H]1C[C@H]2[C@@H](O)c1ccnc2ccccc12` the entry was “inactive”; with `CN(C)c1ccc(N=O)cc1`, “inactive”. The same measure, in the same setting: to `c1cc2c(cc1[C@H]1OC[C@H]3[C@@H]1CO[C@H]3c1ccc3c(c1)OCO3)OCO2` belongs “inactive”; to `CNc1ccc2oc(C[C@@H]3O[C@@]4(CC[C@H]3C)O[C@@H]([C@@H](C)C(=O)c3ccc[nH]3)[C@@H](C)C[C@H]4C)nc2c1C(=O)O`, “inactive”; to `C[C@@H](Cc1ccc2c(c1)OC(C(=O)O)(C(=O)O)O2)NC[C@H](O)c1cccc(Cl)c1`, “inactive”. Still for that read-out and setting: to `COc1cc2c(cc1OC)-c1c(OC)c(OC)c(CO)c3c1[C@H](C2)N(C)CC3` belongs “inactive”; to `CCN1C[C@@]2(COC)[C@H](O)C[C@H](OC)[C@@]34[C@@H]5C[C@@]6(O)[C@H](OC(=O)c7ccccc7)[C@H]5[C@@](OC(C)=O)([C@H]([C@@H](OC)[C@H]23)[C@H]14)[C@H](O)[C@@H]6OC`, “inactive”.

With `OC[C@H]1CCCN2CCCC[C@@H]12`, the call was inactive. As for `C#CCO`, the result was inactive. With `C=CCN1C[C@@H](C)N([C@H](c2ccc(C(=O)N(CC)CC)cc2)c2cccc(OC)c2)C[C@H]1C`, the molecule was called inactive. Still for that read-out and setting: to `C[C@H](N)c1cccc(Cl)c1Cl` belongs “inactive”; to `CCCCCC[C@H]1C(=O)O[C@H](C)[C@H](NC(=O)c2cccc(NC=O)c2O)C(=O)O[C@@H](C)[C@H]1OC(=O)CC(C)C`, “inactive”; to `COc1cc2c(cc1OC)[C@]13CCN4CC5=CCO[C@@H]6CC(=O)N2[C@@H]1[C@H]6[C@@H]5C[C@H]43`, “inactive”. Still for that read-out and setting: with `C[C@]12Cc3cn4c(nc3C=C1CC[C@H]1[C@@H]2CC[C@@]2(C)[C@H]1CC[C@@]2(O)C#N)nc1ccccc14` the entry was “inactive”. `[Cd+2].[Cl-].[Cl-]`: the molecule was called inactive. Take `CN1[C@@H]2CC[C@H]1CC(O[C@@H](c1ccccc1)c1ccccc1N)C2` (stereo not given in full): the molecule was classed as inactive.

Regarding `c1ccc2ncccc2c1`, the outcome was inactive. Take `C[C@@]1([C@@H](NP(=O)(c2ccccc2)c2ccccc2)c2ccccc2)C[C@H]1CCO`: the result was inactive.

As to `CC1=CC(=O)C2=C(C)C[C@H](O)[C@@H]3[C@@H](OC(=O)[C@H]3C)[C@H]12`, the outcome was inactive. On to `O=C1CC[C@]2(O)[C@H]3Cc4ccc(O)c5c4[C@@]2(CCN3CC2CC2)[C@@H]1O5`, for which the molecule was called inactive. Regarding `O=[N+]([O-])c1ccc(O[C@H]2O[C@@H](CO)[C@@H](O)[C@@H](O)[C@@H]2F)c([N+](=O)[O-])c1`, the molecule was called inactive. For `CN[C@H]1[C@H]2[C@H]3CCN2C[C@@H]1O3`, the molecule was classed as inactive.
